PubChem BioAssay (NCATS)
Results filed as inconclusive are left out. Activity calls are given as the source filed them. Calls come from the whole dose curve; as a rule, active = well fitted inhibition curve with a large enough effect; inconclusive = small, poorly fitted or top-dose-only effect; inactive = flat fitted curve, though single readings scatter. Where a SMILES comes first, the peptide text is derived from it.

Key:
CRL-7250 = normal cell line; test: Cytotoxic Profiling of Annotated Libraries Using Quantitative High-Throughput Screening (AID 1296008); settings: Five cell lines viability, CellTiter-Glo ATP luminescence, 48-72 h; max response: active compounds read low; for max response: % is set by controls: 0 for no effect and ±100 for the full control effect
In short: (§1)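 Cells exposed to compounds for 48 or 72 hr at 37 degrees Celsius. Viability read as ATP-coupled luminescence with CellTiter-Glo after 10 min at room temperature.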

HEK293 = test: as above; settings: Five cell lines viability, CellTiter-Glo ATP luminescence, 48-72 h; max response: active compounds read low
In short: as §1

HaCat [1] = test: as above; settings: Five cell lines viability, CellTiter-Glo ATP luminescence, 48-72 h; max response: active compounds read low
In short: as §1

KB-3-1 = test: as above; settings: Five cell lines viability, CellTiter-Glo ATP luminescence, 48-72 h; max response: active compounds read low
In short: as §1

NIH3T3 = test: as above; settings: Five cell lines viability, CellTiter-Glo ATP luminescence, 48-72 h; max response: active compounds read low
In short: as §1

HACAT [2] = test: qHTS assay to identify novel small-molecules to repurpose for Merkel cell carcinoma treatment (AID 1296009); settings: MCC and control cell lines, CellTiter-Glo viability, 72 h; at 44.8 µM (top of the series) unless noted
In short: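 Cells were treated for 72 hr at 37 degree celsius with compounds in 8- or 11-point dose response. Viability was read by CellTiter-Glo luminescence, normalized to no-cell (cytotoxicity) and DMSO controls.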

Measured: max response
Note: nearly all actives have a fitted effect of over 60% in size.

CC(C)C1NC(=O)CNC(=O)C2CCCN2C(=O)C(Cc2c[nH]c3ccccc23)NC(=O)CNC(=O)C(Cc2ccc(O)cc2)NC(=O)CNC1=O (stereo not given) (cyclo(GVGYGWP); configuration not given here)
inactive: CRL-7250 -2.61% | HEK293 3.25% | HaCat [1] | KB-3-1 | NIH3T3 -0.317% | HACAT [2] inactive [at 17.4 µM]

CSCC1OC(n2cnc3c(=O)[nH]cnc32)C(O)C1O (stereo not given)
inactive: CRL-7250 -7.17% | HEK293 -2.06% | HaCat [1] | KB-3-1 2.69% | NIH3T3 | HACAT [2]

CC1OC(OC2C(OC3C(O[C@H]4CC[C@@]5(C)C(CC[C@]6(C)C5C(=O)CC5=C7CC(C)(C)CC(O)[C@]7(C)CC[C@]56C)C4(C)C)OC(C(=O)O)C(O)C3O)OCC(O)C2O)C(O)C(O)C1O (stereo not given in full)
inactive: CRL-7250 0.224% | HEK293 2.58% | HaCat [1] | KB-3-1 | NIH3T3 -0.899% | HACAT [2] inactive [at 9.27 µM]

O=C(O)C[C@H]1CCC(=O)[C@@H]1C/C=C\CCO
inactive: CRL-7250 | HEK293 0.813% | HaCat [1] | KB-3-1 0.282% | NIH3T3 | HACAT [2]

O=C(OC(C(F)(F)F)C(F)(F)F)N1CCN(Cc2cccc(Oc3ccccc3)c2)CC1
inactive: CRL-7250 | HEK293 -26.5% | HaCat [1] | KB-3-1 -5.42% | NIH3T3 4.82% | HACAT [2]

COc1cccc2c1c(O)c(C(=O)N(C)c1ccc(C(F)(F)F)cc1)c(=O)n2C
inactive: CRL-7250 -1.12% | HEK293 3.79% | HaCat [1] | KB-3-1 0.95% | NIH3T3 2.51% | HACAT [2]

CC1CC(=O)C2C(O)(C1)CC(O)C13OC1c1c(O)cccc1C(=O)C23O (stereo not given)
inactive: CRL-7250 | HEK293 -12.4% | HaCat [1] | KB-3-1 3.15% | NIH3T3 | HACAT [2]

O=C(Cn1c2ccccc2c2nc3n(c(=O)c21)CCS3)N1CCCC1
inactive: CRL-7250 | HEK293 -15.3% | HaCat [1] | KB-3-1 | NIH3T3 1.74% | HACAT [2]

CC(C)=C1CC2[C@](C)(CC[C@@H](OC(=O)C3(C)OC3C)[C@@]2(C)O)CC1=O (stereo not given in full)
inactive: CRL-7250 | HEK293 4.03% | HaCat [1] | KB-3-1 6.8% | NIH3T3 -3.35% | HACAT [2]

COC(=O)C1=COC(OC2OC(CO)C(O)C(O)C2O)C2C(C)C(OC(=O)/C=C/c3ccc(O)cc3)C(O)C12 (stereo not given)
inactive: CRL-7250 0.486% | HEK293 -0.112% | HaCat [1] | KB-3-1 1.09% | NIH3T3 -1.55% | HACAT [2] inactive [at 17.4 µM]

CC(=O)OC1C(O)C(C)(O)C(/C=C/C(=O)O)C2(C)CCCC(C)(C)C12 (stereo not given)
inactive: CRL-7250 4.11% | HEK293 0.298% | HaCat [1] | KB-3-1 6.25% | NIH3T3 | HACAT [2]

O=C(OCC(O)CO[C@@H]1O[C@H](C(=O)O)[C@@H](O)[C@H](O)[C@H]1O)c1ccccc1 (stereo not given in full)
inactive: CRL-7250 4.18% | HEK293 -2.05% | HaCat [1] | KB-3-1 0.261% | NIH3T3 0.296% | HACAT [2]

C=C[C@H]1[C@H](O[C@@H]2O[C@H](CO)[C@@H](O)[C@H](O)[C@H]2O)OC=C(C(=O)OC)[C@H]1CCO
inactive: CRL-7250 -6.38% | HEK293 2.87% | HaCat [1] | KB-3-1 5.52% | NIH3T3 -6.64% | HACAT [2]

C=C1CCC2C(C)(C)CC(=O)CC2(C)C1CCC(C)CCO (stereo not given)
inactive: CRL-7250 -5.3% | HEK293 1.61% | HaCat [1] | KB-3-1 0.95% | NIH3T3 | HACAT [2]

COc1ccccc1CN[C@H]1CCCN[C@H]1c1ccccc1
inactive: CRL-7250 | HEK293 -1.91% | HaCat [1] | KB-3-1 1.76% | NIH3T3 | HACAT [2]

COC(=O)C1C(c2ccc(O)cc2)C(C(=O)O)C1c1ccc(O)cc1 (stereo not given)
inactive: CRL-7250 -7.64% | HEK293 -2.14% | HaCat [1] | KB-3-1 7.92% | NIH3T3 -3.05% | HACAT [2]

C=CCc1ccc(O[C@@H]2O[C@H](CO)[C@@H](O)[C@H](O)[C@H]2O)c(O[C@@H]2O[C@H](CO)[C@@H](O)[C@H](O)[C@H]2O)c1
inactive: CRL-7250 -3.11% | HEK293 -0.299% | HaCat [1] | KB-3-1 | NIH3T3 | HACAT [2] inactive [at 17.4 µM]

COC(=O)C1=CO[C@@H](O[C@@H]2O[C@H](CO)[C@@H](O)[C@H](O)[C@H]2O)/C(=C\CO)[C@@H]1CC(=O)OCCc1ccc(O)cc1
inactive: CRL-7250 0.106% | HEK293 2.34% | HaCat [1] | KB-3-1 | NIH3T3 | HACAT [2] inactive [at 17.4 µM]

O=C(OCC1=CC(Cl)C(O)C(OC(=O)c2ccccc2)C1O)c1ccccc1 (stereo not given)
inactive: CRL-7250 2.93% | HEK293 -7.58% | HaCat [1] | KB-3-1 | NIH3T3 1.71% | HACAT [2] inactive [at 17.4 µM]

CC(O)C/C=C/C=C/C(=O)OC1C=C2COC(=O)C2(O)C2(C)CCCC(C)(C)C12 (stereo not given)
inactive: CRL-7250 | HEK293 -13.6% | HaCat [1] | KB-3-1 5.12% | NIH3T3 -2.82% | HACAT [2]

COc1ccc(/C=C/C(=O)O[C@@H]2[C@@H](O)[C@@H](O)[C@H](O[C@H]3[C@@H]4C=CO[C@@H](O[C@@H]5O[C@H](CO)[C@@H](O)[C@H](O)[C@H]5O)[C@@H]4[C@@]4(CO)O[C@@H]34)O[C@H]2C)cc1
inactive: CRL-7250 -8.85% | HEK293 -4.15% | HaCat [1] | KB-3-1 1.26% | NIH3T3 0.471% | HACAT [2] inactive [at 17.4 µM]

C=CC1(C)CC=C2C(CCC3C(C)(C(=O)O)CCCC23C)C1 (stereo not given)
inactive: CRL-7250 4.68% | HEK293 -4.6% | HaCat [1] | KB-3-1 7.47% | NIH3T3 -6.29% | HACAT [2]

C/C=C/C=C/C(=O)OC1CC/C=C/C(O)C(O)C(CCC)OC1=O (stereo not given)
inactive: CRL-7250 -18.3% | HEK293 4.94% | HaCat [1] | KB-3-1 4.6% | NIH3T3 | HACAT [2]

C[C@]1(O)CC[C@@H]2C(C(=O)O)=CO[C@@H](O[C@@H]3O[C@H](CO)[C@@H](O)[C@H](O)[C@H]3O)[C@@H]21
inactive: CRL-7250 -9.18% | HEK293 -5.73% | HaCat [1] | KB-3-1 0.108% | NIH3T3 1.11% | HACAT [2]

CC1=C(CO)C2(C)CCCC(C)(C)C2C(O)C1O (stereo not given)
inactive: CRL-7250 -6.52% | HEK293 -5.93% | HaCat [1] | KB-3-1 | NIH3T3 | HACAT [2]

Cc1c(F)cc(C(=O)NC2CC2)cc1-c1ccc(C(=O)NCC(C)(C)C)cn1
inactive: CRL-7250 | HEK293 -4.94% | HaCat [1] | KB-3-1 4.19% | NIH3T3 -1.86% | HACAT [2]

O=C(O)c1ccc(NC(=O)[C@H](CC2CCCC2)n2cnc(C(F)(F)F)c2)nc1
inactive: CRL-7250 -11.6% | HEK293 -11% | HaCat [1] | KB-3-1 | NIH3T3 | HACAT [2]

CC(=O)c1ccc(O[C@@H]2O[C@H](CO[C@@H]3OC[C@@H](O)[C@H](O)[C@H]3O)[C@@H](O)[C@H](O)[C@H]2O)cc1
inactive: CRL-7250 | HEK293 -1.26% | HaCat [1] | KB-3-1 4.67% | NIH3T3 | HACAT [2] inactive [at 17.4 µM]

O=C(OCC1OC(Oc2ccc(O)cc2COC(=O)C2(O)C(O)CCC(=O)C2OC(=O)C2C=CCC2)C(OC(=O)C2C=CCC2)C(O)C1O)C1C=CCC1 (stereo not given)
inactive: CRL-7250 -0.0328% | HEK293 -10.5% | HaCat [1] | KB-3-1 6.15% | NIH3T3 3.99% | HACAT [2] inactive [at 17.4 µM]

C=C1C(O)C(O)C2(CC3C(C)=CCC4C(C)(C(=O)O)CCCC34C)OC2C1O (stereo not given)
inactive: CRL-7250 -4.59% | HEK293 1.46% | HaCat [1] | KB-3-1 2.87% | NIH3T3 | HACAT [2]

C[C@@H]1C[C@@H](O)[C@@]23CO[C@]2(CO)C[C@@H](O)CC3[C@@]12CC(c1ccoc1)OC2=O (stereo not given in full)
inactive: CRL-7250 -3.28% | HEK293 0.731% | HaCat [1] | KB-3-1 | NIH3T3 | HACAT [2]

O=C(Nc1ccn(Cc2c(F)cccc2C(F)(F)F)n1)c1c(F)cccc1F
inactive: CRL-7250 -12.9% | HEK293 1.72% | HaCat [1] | KB-3-1 | NIH3T3 2.19% | HACAT [2] inactive [at 9.27 µM]

Cc1nc2ccccc2c(-c2ccc3c4c(ccnc24)CCO3)c1[C@H](OC(C)(C)C)C(=O)O
inactive: CRL-7250 -8% | HEK293 4.74% | HaCat [1] | KB-3-1 -6.3% | NIH3T3 -2.71% | HACAT [2]

CC(=O)O[C@@H]1[C@@H](O)[C@H](C)O[C@@H](O[C@H]2[C@@H]3C=CO[C@@H](O[C@@H]4O[C@H](CO)[C@@H](O)[C@H](O)[C@H]4OC(C)=O)[C@@H]3[C@@]3(CO)O[C@@H]23)[C@@H]1OC(=O)/C=C/c1ccc(O)cc1
inactive: CRL-7250 0.704% | HEK293 2.14% | HaCat [1] | KB-3-1 | NIH3T3 | HACAT [2] inactive [at 17.4 µM]

COc1c(C)c(OCC=C(C)C)cc2c1COC2=O
inactive: CRL-7250 -4.58% | HEK293 3.79% | HaCat [1] | KB-3-1 4.15% | NIH3T3 2.66% | HACAT [2]
